This is an account of results in PubChem BioAssay (NCATS).

Assay [1] deals with Aldehyde dehydrogenase, mitochondrial (Homo sapiens) (UniProt P05091). Kind of assay: qHTS for Inhibitors of the Aldehyde Dehydrogenase Family (ALDH2) Confirmatory screens (AID 2061303; active means well fitted inhibition curve with a large enough effect; title and protocol of this record describe different tests; further: nearly all actives have a fitted effect of over 45% in size; further: potency means the concentration at half of the fitted maximal effect). Particulars: ALDH inhibition qHTS; series mostly up to 45.4 µM.
The nature of assay [2]: qHTS for Inhibitors of the Aldehyde Dehydrogenase Family (ALDH1A2, ALDH1A3, ALDH2, ALDH3A1) (AID 2061307). Further: nearly all actives have a fitted effect of over 50% in size. On Potency: test system not described further here; potency means the concentration at half of the fitted maximal effect. As to conditions: ALDH inhibition qHTS; series mostly up to 50.3 µM.
Assay [3] concerns the target Retinaldehyde dehydrogenase 3 (Homo sapiens) (UniProt P47895). In words: qHTS for Inhibitors of the Aldehyde Dehydrogenase Family (ALDH1A3) Confirmatory screens (AID 2061311). Further: nearly all actives have a fitted effect of over 60% in size. Further: potency means the concentration at half of the fitted maximal effect. Particulars: ALDH inhibition qHTS; series mostly up to 46 µM.
The target is the same in assay [4]. Kind of assay: qHTS for Inhibitors of the Aldehyde Dehydrogenase Family (ALDH1A3) Primary screen (AID 2061315). Particulars: ALDH inhibition qHTS; series mostly up to 56 µM.
The target of assay [5] is Aldehyde dehydrogenase 1A1 (Homo sapiens) (UniProt P00352). Kind of assay: qHTS for Inhibitors of the Aldehyde Dehydrogenase Family (ALDH1A1) Confirmatory screens (AID 2061316). Further: nearly all actives have a fitted effect of over 65% in size. Further: potency means the concentration at half of the fitted maximal effect. Particulars: ALDH inhibition qHTS; series mostly up to 47.3 µM.
Assay [6] has as its target Retinal dehydrogenase 2 (Homo sapiens) (UniProt O94788). Kind of assay: qHTS for Inhibitors of the Aldehyde Dehydrogenase Family (ALDH1A2) Confirmation screens (AID 2061314). Further: nearly all actives have a fitted effect of over 65% in size. Further: potency means the concentration at half of the fitted maximal effect. As to conditions: ALDH1A2 enzyme inhibition qHTS confirmation; series mostly up to 45.9 µM.

Each structure is given as a SMILES string. Inconclusive results are not listed. Values without a mark were called inactive. The source made the active and inactive calls. Unless noted, the call rests on the fitted dose curve; in most records, active means well fitted inhibition curve with a large enough effect; inconclusive means small, poorly fitted or top-dose-only effect; inactive means no such curve, though single readings can be large or run the other way.

For `Cc1cc(-c2nnc3n2CCCCC3)c(C)n1-c1ccccn1`, the Potency result in assay [1], in assay [2] and in assay [4] was “inactive” throughout. Also, the Potency in assay [3] was 14.2 µM (active).
Turning to `O=C(Nc1cccc(C(F)(F)F)c1)c1cccc(C(=O)Nc2cccc(C(F)(F)F)c2)c1`, the Potency entry in assay [1], in assay [2], in assay [3] and in assay [5] was “inactive” each time.
For the compound `CCc1ccc(-n2c(SCc3cccc(F)c3)nc3[nH]ncc3c2=O)cc1`, the Potency result in assay [1], in assay [2] and in assay [6] was “inactive” each time. Further, the values for the Potency in assay [3] and in assay [5] were 15.8 µM (active) and 1.82 µM (active), respectively.
On to `COc1ccnc(NC(=S)N2CCN(c3cccc(C(F)(F)F)c3)CC2)c1`, for which the Potency is 12.6 µM (active) in assay [1]; 8.91 µM (active) in assay [2]; 7.12 µM (active) in assay [3]; 22.5 µM (active) in assay [6]; 10.1 µM (active) in assay [5].
With `Cc1ccc(-n2c(=O)c3c(cnn3C)n(CC(=O)Nc3ccccc3C)c2=O)cc1`, the Potency result in assay [1], in assay [2], in assay [6] and in assay [5] was “inactive” throughout. The Potency in assay [3] was 22.4 µM (active).
Turning to `O=C(O)c1cccc(-n2[nH]c(-c3ccccc3)cc2=O)c1`, the Potency in assay [1] was 11.2 µM (active); in assay [2], 5.01 µM (active); in assay [3], 15.8 µM (active); in assay [6] it was 7.98 µM (active); in assay [5] it was 25.1 µM (active).
With `COc1ccccc1-c1cc(NCCc2ccccn2)c2onc(C)c2n1`, the Potency entry in assay [1], in assay [2], in assay [6] and in assay [5] was “inactive” in each case. The Potency in assay [3] is 22.4 µM (active).
In the case of `COc1cccc(-c2nc(SCc3ccc(C)cc3)n3[nH]c(=O)cc3n2)c1`, the Potency result in assay [1], in assay [2], in assay [6] and in assay [5] was “inactive” each time. Also, the Potency in assay [3] was 7.08 µM (active).
Consider `CC(=O)c1ccc(NC(=O)CSc2ccc3nc(-c4ccccc4)cn3n2)cc1`, for which the Potency in assay [1] is 22.9 µM (active); in assay [2], 0.0576 µM (active); in assay [3], 0.258 µM (active); in assay [6], 15.8 µM (active); in assay [5] it was 1.82 µM (active).
With `CC[C@H](CO)Nc1nc(Nc2cccc(-c3ccccn3)c2)c2ncn(C(C)C)c2n1`, the Potency result in assay [1], in assay [2], in assay [3] and in assay [4] was “inactive” each time.
In the case of `COc1ccc2c(c1)CCc1sc(NC(=O)c3ccc(Cl)cc3)nc1-2`, the Potency in assay [1] is 15.8 µM (active); in assay [2], 3.24 µM (active); in assay [3], 16.2 µM (active); in assay [5], 4.58 µM (active).
`O=C1c2ccccc2C(=O)N1c1cccc2ccncc12`: the Potency entry in assay [1], in assay [2], in assay [3] and in assay [4] was “inactive” in each case.
For the compound `COc1ccc(Nc2ncc(C(=O)N3CCN(c4ccc(F)cc4)CC3)c3ccccc23)cc1`, the Potency entry in assay [1], in assay [3], in assay [6] and in assay [5] was “inactive” each time. Moreover, in assay [2], the Potency was 15.8 µM (active).
For the compound `Oc1ccc(CNc2cccnc2)c2cccnc12`, the Potency in assay [1] is 10.1 µM (active); in assay [2], 7.98 µM (active); in assay [3], 4.49 µM (active); in assay [6] it was 5.65 µM (active); in assay [5], 4 µM (active).
The corresponding values for `Cc1ccc(CCNc2ncnc3onc(-c4ccc(Cl)cc4)c23)cc1` are “inactive”, “inactive”, 4.47 µM (active), “inactive” and “inactive”.
The matching figures for `CC(=O)Nc1ccc(Nc2nc3c(S(=O)(=O)c4cccc(Cl)c4)nnn3c3ccsc23)cc1`: “inactive”, “inactive”, 28.2 µM (active), “inactive” and “inactive”.
The matching figures for `CC(=O)c1ccc(N2CCN(S(=O)(=O)c3ccc4c(c3)C(C)(C)C(=O)N4)CC2)cc1`: “inactive”, “inactive”, 5.01 µM (active), “inactive” and “inactive”.
On to `CCOc1ccc(NC(=O)Cn2c(Nc3cc(C)cc(C)c3)nc(C)cc2=O)cc1`, for which the Potency in assay [1] is 15.8 µM (active). Moreover, the Potency entry in assay [2], in assay [3] and in assay [5] was “inactive” throughout.
On to `COc1ccc(S(=O)(=O)N2CCN(C(=O)c3ccc([N+](=O)[O-])o3)CC2)cc1`, for which the Potency entry in assay [1], in assay [2], in assay [3] and in assay [6] was “inactive” in each case. Moreover, in assay [5], the Potency was 10 µM (active).
As for `COc1ccc(-c2nc(CNS(=O)(=O)c3ccc(F)cc3)cs2)cc1`, the Potency in assay [1] is 11.2 µM (active). Further, the Potency entry in assay [2], in assay [3] and in assay [5] was “inactive” in each case.
With `CC(C)(C)OC(=O)N1CCN(c2ccc(NCc3ccc(-c4cccc([N+](=O)[O-])c4)o3)cc2)CC1`, the Potency in assay [1] was 0.896 µM (active); in assay [2], 4 µM (active); in assay [5], 14.2 µM (active). Further, the Potency result in assay [3] and in assay [4] was “inactive” throughout.
